In the library only some 6.5% were active in any assay of this set; here they are far more common.
HCMV antiviral: qHTS Assay for inhibitors of the human cytomegalovirus (HCMV). HFF cells, HCMV-luciferase reporter, 72 h; hits give low values. activity change, negative = inhibition, % at 57.5 µM. 4.5% of 410,000 active. AID 1259415, 2018; in the data active = activity change below about -60%; inconclusive = no clear call, values can overlap the other calls; inactive = above about -39%
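HFF cells seeded 16 h at 37C, treated with compounds, infected with luciferase-reporter HCMV at MOI 1 PFU/cell; luciferase read at 72 h post infection, normalized to buffer-only and Salinomycin controls.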
Marburg entry inh: qHTS for inhibitors of binding or entry into cells for Marburg Virus; Potency, µM (top dose mostly 37.8 µM), for inactives: at the highest dose activity change, negative = inhibition, most hits filed as inhibitors; Marburg virus pseudotyped entry inhibition, cell reporter; 1.8% of 300,000 active; calls by dose curve; tested in HEK293 cells; also: potency is read from the fitted curve at half-maximal effect
VACV mCherry inh: qHTS for Stage-Specific Inhibitors of Vaccinia Orthopoxvirus: mCherry Reporter Primary qHTS. Vaccinia virus mCherry reporter infection, fluorescence. Potency, µM (doses to about 36.5 µM), for inactives: at the highest dose activity change, negative = inhibition, usual class: inhibitors. 0.63% of 310,000 active. AID 720579, 2013; calls by dose curve; tested in A549 cells; also: potency is read from the fitted curve at half-maximal effect; nearly all actives have a fitted effect of over 35% in size
FMDV antiviral: High Throughput Screening for Foot and Mouth Disease Virus Antivirals. FMDV antiviral cell-based qHTS. Potency, µM (series often up to 57.9 µM), for the others: at the highest dose activity change, negative = inhibition, actives largely listed as inhibitors. 1.2% of 410,000 active; calls by dose curve; tested in HEK293T cells; also: read-out not given here; potency is read from the fitted curve at half-maximal effect; nearly all actives have a fitted effect of over 45% in size
LASV entry inh: qHTS for Inhibitors of binding or entry into cells for Lassa Virus; Lassa virus pseudotype entry inhibition, cell reporter; Potency, µM (highest dose often 37.9 µM), for inactives: at the highest dose activity change, negative = inhibition, actives largely listed as inhibitors; 1.2% of 300,000 active; AID 540256, 2011; calls by dose curve; tested in HEK293 cells; also: potency is read from the fitted curve at half-maximal effect; nearly all actives have a fitted effect of over 50% in size
Vaccinia Venus: qHTS for Stage-Specific Inhibitors of Vaccinia Orthopoxvirus: Venus Reporter Primary qHTS; Vaccinia virus Venus reporter expression, fluorescence; Potency, µM (doses to about 36.5 µM), inactives show at the top dose activity change, negative = inhibition, most hits filed as inhibitors; 0.46% of 330,000 active; calls by dose curve; tested in A549 cells; also: potency is read from the fitted curve at half-maximal effect; nearly all actives have a fitted effect of over 30% in size
* marks the source's active call; other numbers are inactive results; i = inactive; ? = inconclusive; . = no result shown; + = active, no number; [ ] = remark or other dose. % is scaled to controls: 0 for no effect and ±100 for the full control effect.

SMILES	HCMV antiviral	Marburg entry inh	VACV mCherry inh	FMDV antiviral	LASV entry inh	Vaccinia Venus
COc1ccc(C(CCNCc2ccc(N(C)C)cc2)C(C)C)cc1 (stereo not given)	-75*	.	.	?	.	.
CCCCNC(=O)C1(C)CCC(=O)N1CCCn1ccnc1 (stereo not given)	-71*	.	i	-5%	.	4%
CC1(C)c2ssc(=S)c2-c2ccccc2N1C(=O)CSC1=NCCS1	-33	?	.	?	-20%	.
CN(C)CCC(O)(c1ccccc1)c1ccccc1	.	?	i	.	-1%	-11%
CN1CCN(C(CNC(=O)C(=O)Nc2ccc(F)cc2F)c2ccc3c(c2)OCO3)CC1 (stereo not given)	-19	.	-5%	5%	-7%[46.1 µM]	-11%
Cc1ccc(N(Cc2ccccc2)C(=O)CSC(C)C(=O)Nc2cc(C)on2)cc1 (stereo not given)	-64*	.	-19%	29%	.	2%
O=C(O)c1ccccc1S(=O)(=O)Cc1ccccc1	-26	1%	i	.	8%	-3%
CN(CC(=O)Nc1cccc(F)c1)C(=O)c1ccncc1	32	16%[46.1 µM]	-8%	-12%	?	11%
CCOC(=O)c1c(-c2ccccc2)nc2c(C)cccn12	-21	20%	.	-11%	1%	.
Cc1c(C)c2ccc(OCC(=O)N[C@@H](Cc3ccccc3)C(=O)O)cc2oc1=O	-77*	.	-3%	-1%	.	-6%
Cc1ccc(C(C[N+](=O)[O-])Sc2ccc(N)cc2)cc1 (stereo not given)	-100*	3%[46.1 µM]	?	?	-1%	-4%
Cc1cc(C)cc(OC(C)C(=O)Nc2nonc2-c2ccc(Br)cc2)c1 (stereo not given)	-62*	-3%[46.1 µM]	-18%	-30%	11%[46.1 µM]	-6%
O=[N+]([O-])c1ccc(Cl)c(S(=O)(=O)/N=C(/c2ccccc2)N2CCOCC2)c1	-105*	3%[46.1 µM]	?	-8%	?	-1%
CN1CCN(CCOC2c3ccccc3CSc3ccc(Cl)cc32)CC1 (stereo not given)	-37	?	?	-22%	21µM*	?
Cc1ccc(CCNc2ccc3ccccc3c2)cn1	-63*	?	-11%[1.46 µM]	7%	?	6%
CCN(CC)CCN1C(=O)c2cccc3cc(N)cc(c23)C1=O	-99*	10µM*	?	?	-24%	?
COc1ccc(Nc2cc(C(=O)NCCCN(C)Cc3ccccc3)c3ccccc3n2)cc1OC	-100*	.	-29%	-16%	2%[46.1 µM]	-21%
CC(C)CN(C(=O)COC(=O)c1ccc(-c2ccccc2)cc1)C1CCS(=O)(=O)C1 (stereo not given)	-4	13%	-2%	-11%	-2%	-11%
CN1C(=CC=C2C=C(I)C(=O)C(I)=C2)C(C)(C)c2ccccc21	-77*	-3%[46.1 µM]	198%	22µM*	12%	480%
CCOC(=O)c1c(-c2ccccc2)oc2ccc(OCC(O)CNCCN(C)C)cc12 (stereo not given)	-8	?	11µM*	?	?	?
CSc1ccc2c(c1)C(N1CCN(C)CC1)Cc1ccc(F)cc1S2 (stereo not given)	-10	.	.	-22%	.	.
Cc1ccc2nc(Nc3nc(CSc4nnc(C)s4)cc(=O)[nH]3)nc(C)c2c1	-81*	3%[46.1 µM]	-4%	-5%	.	-5%
CCN(CC)c1ccc(/C=C/c2cccc[n+]2C)c(OC)c1	-97*	2.8µM*	98%	?	?	i
Cc1ccccc1C(=O)NCc1ccc2c(c1)CCN2C(=O)c1ccc(F)cc1	3	.	-11%	-11%	?	-10%
COc1cccc(C(=O)N2CCc3c(C(=O)NC(C)c4ccco4)c(OC)cc(=O)n3CC2)c1OC (stereo not given)	.	.	-4%	23%	.	8%
SMILES	HCMV antiviral	Marburg entry inh	VACV mCherry inh	FMDV antiviral	LASV entry inh	Vaccinia Venus
OC(Br)C(O)C(O)N1CCCc2ccccc21 (stereo not given)	.	.	-28%	.	.	-26%
COc1ccc(CNC(=O)C(c2ccc(C)o2)N(Cc2cccs2)C(=O)Cc2cccs2)cc1 (stereo not given)	-15	?	?	19%	11µM*	-25%
O=C(CSC1=NCCS1)N1CCN(c2ccc(Cl)cc2)CC1	-82*	-24%[46.1 µM]	?	?	-12%	-29%
Cc1cccc(CNc2cc(-c3cccc(C#N)c3)ncn2)c1	.	.	12%	-7%	.	15%
CCOc1cccc2sc(N(CCCN(C)C)C(=O)c3ccc(S(=O)(=O)N(C)c4ccccc4)cc3)nc12	-26	.	?	-17%	.	?
Cc1cnc(SCC2CCCO2)nc1C1CCCN(C(=O)c2ccc(S(N)(=O)=O)cc2)C1 (stereo not given)	.	.	-15%	5%	.	0%
O=C1c2ccccc2C(=O)N1Nc1ccccc1	4	?	-9%	0%	-19%	17%
NC(c1csc(Nc2ncccn2)n1)C1CCCCC1 (stereo not given)	8	.	-17%	1%	.	?
O=C(NCCCN1CCN(c2ccccc2)CC1)c1nnc(Cc2c(F)cccc2Cl)o1	-13	?	-8%	-23%	0%[46.1 µM]	-8%
O=C(Nc1ccccc1Cl)N1CCN(c2ccc3nnc(-c4ccccc4)n3n2)CC1	.	0%	?	?	.	?
CCCCN(CCCNC(=O)c1cc(Nc2ccc(OC)c(OC)c2)nc2ccccc12)Cc1ccccc1	-18	?	-23%	-10%	?	-9%
COc1ccc(-n2cnc(N)c2C(=O)c2cccc([N+](=O)[O-])c2)cc1	-67*	?	.	0%	-33%	.
O=C(O)[C@@H]1C[C@@H](O)CN1	17	.	.	.	.	.
COc1ccc(O)c(/C=N/NC(=S)NCCc2ccccc2)c1	-19	?	?	-24%	?	?
CN1CCN(CC2(O)CCN(S(=O)(=O)c3ccc(Cl)cc3)CC2)CC1	-69*	?	-10%	-24%	4%	-9%
COc1ccc(C(=O)OCc2nnc(-c3ccccc3)o2)cc1S(=O)(=O)N1CCOCC1	-33	?	-2%	17%	12%	0%
CCn1c(N2CCN(S(=O)(=O)c3ccc(OC)cc3)CC2)nc2ccccc21	-39	?	i	?	8.9µM*	-26%
C[C@H]1COc2cc(N3CCOCC3)ccc2S(=O)(=O)N1	9	.	.	.	.	.
CC1(C)OC(=O)C2=C(CC(CCc3ccccc3)OC2c2ccc(Cl)c(Cl)c2)O1 (stereo not given)	1	.	.	.	.	.
CCOCC(O)CNc1ccccc1 (stereo not given)	?	?	i	-10%	5%	-7%
COC(=O)C(Cc1c[nH]c2ccccc12)NC(=O)c1cccs1 (stereo not given)	62	.	.	49%	.	.

From PubChem BioAssay
